Source: PubChem BioAssay (NCI)
About 83,000 compounds went through this panel and 20% of them were active in at least one assay; those are over-represented in the sample as a whole.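 How to read the values: 0–100, growth inhibition (40 = 60% inhibited); 0, no net growth; -100 to 0, cell death (-40 = 40% of starting cells died; -100 = all dead).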 A number with no mark means an inactive call. Calls of active or inactive are those of the source. Rule for the calls: active = growth percent below 10; inactive = the rest.

How the values were obtained:
Experiment in all cases: NCI-60 one-dose screen, 48 h (100 = growth as untreated, 0 = no growth, -100 = all killed)
Conditions in all cases: 10 µM unless noted
[1] = system: SK-MEL-2 melanoma
[2] = system: EKVX NSCLC
[3] = system: SN12C renal
[4] = system: UO-31 renal
[5] = system: TK-10 renal
[6] = system: ACHN renal
[7] = system: A498 renal
[8] = system: CCRF-CEM leukemia
[9] = system: MOLT-4 leukemia
[10] = system: SR leukemia
[11] = system: RPMI-8226 leukemia
[12] = system: OVCAR-8 ovarian
[13] = system: OVCAR-5 ovarian
[14] = system: OVCAR-4 ovarian
[15] = system: SK-OV-3 ovarian
[16] = system: IGROV1 ovarian
[17] = system: OVCAR-3 ovarian
[18] = system: HS 578T breast
[19] = system: NCI/ADR-RES ovarian
[20] = system: T-47D breast

SMILES	growth [1]	growth [2]	growth [3]	growth [4]	growth [5]	growth [6]	growth [7]	growth [8]	growth [9]	growth [10]	growth [11]	growth [12]	growth [13]	growth [14]	growth [15]	growth [16]	growth [17]	growth [18]	growth [19]	growth [20]
O=[N+]([O-])c1cccc(CN(Cc2cccc([N+](=O)[O-])c2O)c2ccccc2)c1O	84.7%	77.3%	80.6%	39.6%	89.7%	74.6%	65.5%	67.8%	64.6%	55.8%	59.8%	83.2%	76.5%	68%	86.4%	60.4%	88.9%	94.6%	76%	70.8%
Cc1ccc(-c2nc(C#N)c(S(=O)(=O)N(C)CCO)o2)cc1	80.4%	107%	51%	78.4%	116%	60.7%	114%	2.67% (active)	7.32% (active)	10.8%	27.7%	67.4%	92%	105%	102%	60.5%	42.3%	99.3%	96.7%	67.3%
CCCn1c(N)c(C(N)=O)sc1=S	93.3%	116%	93.8%	79.2%	130%	93.9%	98.5%	108%	97%	66.6%	94.5%	106%	90.8%	111%	103%	100%	103%	95.7%	104%	94.8%
Nc1c(C(=O)Nc2ccccc2Cl)sc2nc3c(cc12)CN(Cc1ccccc1)CC3	95.6%	93%	101%	99.7%	98.5%	104%	85.4%	91.7%	89.6%	87.1%	103%	118%	95.5%	113%	91.2%	87.5%	85.1%	108%	99.8%	87.8%
CN(C)CSc1nc2ccccc2s1	101%	87.6%	101%	71.8%	119%	92.6%	111%	83.5%	99.7%	94.1%	98.7%	104%	93.6%	102%	84.7%	83.7%	99.9%	116%	102%	86.7%
O=c1c2ccccc2n(CC(O)CN2CCCC2)c2c(Br)cccc12 (stereo not given)	112%	99.1%	109%	89.1%	106%	108%	71.8%	82.3%	104%	77%	44.9%	94.1%	76.3%	108%	101%	93.3%	106%	98.9%	-14.8% (active)	93.4%
CCCS(=O)(=O)Nc1ccc(F)c(C(=O)c2c[nH]c3ncc(-c4ccc(OCCCC5CCCCN5)nc4)cc23)c1F (stereo not given)	58.5%	89.7%	62.5%	102%	81.2%	92.3%	64.8%	56.5%	43.1%	43.1%	64%	88.9%	78.1%	83.6%	11.6%	31.7%	89.6%	9.28% (active)	100%	17.7%
O=C1CC23OC4ON=C(Br)C4C2C(O)c2ccccc2N13 (stereo not given)	89.8%	92.1%	101%	63.4%	132%	94.3%	118%	111%	99.6%	107%	100%	104%	114%	120%	93.5%	88.8%	96.3%	98.4%	94.5%	100%
CC1(C)CC[C@]2(c3nnc(-c4ccncc4)o3)CC[C@]3(C)C(=CC[C@@H]4[C@@]5(C)CCC(=O)C(C)(C)[C@@H]5CC[C@]43C)[C@@H]2C1	96%	76.3%	79.7%	77.5%	128%	88.7%	106%	75.5%	52%	63.7%	62.4%	81.1%	99.9%	89.2%	104%	93.2%	80.8%	98.6%	97.2%	65.9%
O=CN1N=C(c2ccc(F)cc2)CC1c1cccc(Nc2ccnc3cc(C(F)(F)F)ccc23)c1 (stereo not given)	54.2%	50.6%	81%	44.6%	62.7%	54.4%	49.6%	44.8%	23.1%	20.2%	24.6%	41.5%	95.2%	41%	69.1%	67.9%	59.8%	73.5%	47.4%	26.4%
S=c1ssnc1-c1cc2ccccc2o1	91.2%	76.6%	98.8%	52.5%	98.4%	80.3%	103%	7.9% (active)	51.1%	41.6%	21.4%	86%	105%	83.2%	85.7%	-54% (active)	80.4%	61.9%	78%	64.5%
COC1=CC2C=C(C3N(c4ccccc4)NC(=O)[C@@H]4CCCN34)C(=O)NC2C=C1 (stereo not given in full)	97.9%	96.7%	107%	86.9%	100%	102%	95.9%	113%	124%	105%	110%	110%	107%	96.8%	104%	105%	104%	99%	101%	99%
C=C(C)[C@@H]1CC[C@]2(C(N)=O)CC[C@]3(C)[C@H](CC[C@@H]4[C@@]5(C)CCCNC(C)(C)[C@@H]5CC[C@]43C)[C@@H]12	105%	87.5%	77.7%	84.4%	107%	88.9%	99%	52.5%	48.9%	3% (active)	13.5%	82.1%	82.9%	83.6%	87.5%	84.2%	88.8%	74.9%	84.6%	55.9%
COc1ccc(-c2[nH]c3ccc(OC)cc3c2C=C(C#N)C#N)cc1	34.3%	36.5%	63.1%	50.1%	70.4%	63.9%	52.6%	11.1%	27.3%	-3.05% (active)	-11.5% (active)	57.3%	55.8%	39.5%	41.7%	39.1%	-14.1% (active)	52.4%	1.87% (active)	33.8%
COc1ccc(N(C)c2nc(Cl)nc3ccn(C)c23)cc1	19.3%	43.1%	23%	45%	67.7%	21.9%	-9.23% (active)	8.02% (active)	9.94% (active)	11.3%	6.35% (active)	0.816% (active)	30.6%	36.6%	7.76% (active)	26.1%	-12.3% (active)	36.8%	3.41% (active)	74.9%
